# Values joined by “and” are separate entries in the source; they are usually repeats but may differ in a detail not shown here. Equal values may be shown once. Records with an inconclusive call do not appear. Where a call stands in place of a potency, no number is given. More than one record can exist for a structure, and the calls need not agree. Active and inactive are the calls of the source. Unless noted, the call rests on the fitted dose curve; in most records, active means well fitted curve in the direction sought with a large enough effect in the repeat runs; inconclusive means weak or mixed curves; inactive means no such curve, though single readings can be large; an effect the other way counts as inactive or inconclusive.
# Columns and labels:
# [1] = qHTS assay to identify small molecule agonists of the peroxisome proliferator-activated receptor delta (PPARd) signaling pathway - cell viability counter screen (AID 743211); further: nearly all actives have a fitted effect of over 55% in size; further: potency means the concentration at half of the fitted maximal effect
# Outline: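 Viability was measured as CellTiter-Glo luminescence (30 min, room temperature) in the same wells as the beta-lactamase readout. GeneBLAzer PPARd UAS-bla HEK293H cells received compound after 5 h plating and were incubated 17 h at 37 C.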
# [2] = biological target: Peroxisome proliferator-activated receptor delta (Homo sapiens) (UniProt Q03181); assay: qHTS assay to identify small molecule agonists of the peroxisome proliferator-activated receptor delta (PPARd) signaling pathway (AID 743212; calls by dose curve)
# Outline: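 Beta-lactamase reporter read by fluorescence (LiveBLAzer B/G FRET, 2 h, room temperature). Test agents, in DMSO, incubated at 37 C with PPARd-bla HEK293H cells.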
# [3] = qHTS assay to identify small molecule antagonists of the peroxisome proliferator-activated receptor delta (PPARd) signaling pathway - cell viability counter screen (AID 743213); further: nearly all actives have a fitted effect of over 50% in size; further: potency means the concentration at half of the fitted maximal effect
# Outline: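 Same-well viability: cells pre-incubated 5 h, dosed with compound plus 300 nM L165041, kept 17 h at 37 C, FRET substrate 2 h RT, then CellTiter-Glo 30 min RT and luminescence.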
# [4] = biological target: Peroxisome proliferator-activated receptor delta (Homo sapiens) (UniProt Q03181); assay: qHTS assay to identify small molecule antagonists of the peroxisome proliferator-activated receptor delta (PPARd) signaling pathway (AID 743215; active means well fitted inhibition curve with a large enough effect in the signal ratio in the repeat runs, not every such curve was filed as active; the % refers to the signal ratio;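 further: cells stimulated with agonist L165041 at 300 nM final during compound exposure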; further: potency means the concentration at half of the fitted maximal effect)
# Outline: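 Screen format: qHTS, antagonist mode. HEK293H PPARd-bla cells received compound and 300 nM L165041 (final), 17 h, 37 C. Beta-lactamase detected via FRET substrate fluorescence, 2 h, room temperature.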
# [5] = qHTS assay to identify small molecule agonists of the farnesoid-X-receptor (FXR) signaling pathway - cell viability counter screen (AID 743218); further: nearly all actives have a fitted effect of over 45% in size; further: potency means the concentration at half of the fitted maximal effect
# Outline: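 Same-well cytotoxicity check on FXR-UAS-bla HEK 293T cells: 5 h attachment, 16 h compound at 37 C, CellTiter-Glo luminescence read at room temperature after 30 min.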
# [6] = qHTS assay to identify small molecule antagonists of the farnesoid-X-receptor (FXR) signaling pathway - cell viability counter screen (AID 743221; active means well fitted cell-killing curve with a large enough effect in the repeat runs, not every such curve was filed as active; further: nearly all actives have a fitted effect of over 50% in size; further: potency means the concentration at half of the fitted maximal effect)
# Outline: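 Cytotoxicity counter screen run in the FXR-bla reporter wells: HEK 293T cells exposed to compound with 50 uM (final) chenodeoxycholic acid for 16 h, 37 C, then viability measured by CellTiter-Glo luminescence after 30 min, room temperature.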
# [7] = biological target: Vitamin D3 receptor (Homo sapiens) (UniProt P11473); assay: qHTS assay to identify small molecule agonists of the vitamin D receptor (VDR) signaling pathway (AID 743222; calls by dose curve)
# Outline: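 Using LiveBLAzer B/G FRET detection, agonism was scored in VDR-bla cells exposed overnight (16 h, 37C) to DMSO-dissolved compounds; substrate incubation was 2 h at room temperature.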
# [8] = biological target: Vitamin D3 receptor (Homo sapiens) (UniProt P11473); assay: qHTS assay to identify small molecule antagonists of the vitamin D receptor (VDR) signaling pathway (AID 743223; active means well fitted inhibition curve with a large enough effect in the signal ratio in the repeat runs, not every such curve was filed as active; the % refers to the signal ratio)
# Outline: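 Antagonist mode: compound added to VDR-bla cells alongside agonist 1alpha,25-dihydroxyvitamin D3 (3 nM final), incubation 16 h at 37C. Read-out is LiveBLAzer FRET fluorescence, 2 h at room temperature.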
# [9] = qHTS assay to identify small molecule agonists of the vitamin D receptor (VDR) signaling pathway - cell viability counter screen (AID 743224); further: nearly all actives have a fitted effect of over 50% in size; further: potency means the concentration at half of the fitted maximal effect
# Outline: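 Counter screen for cytotoxicity: VDR-bla cells at 2,000 cells/well, 16 h compound exposure, then CellTiter-Glo luminescence after the beta-lactamase measurement.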
# [10] = qHTS assay to identify small molecule antagonists of the vitamin D receptor (VDR) signaling pathway - cell viability counter screen (AID 743225); further: nearly all actives have a fitted effect of over 50% in size; further: potency means the concentration at half of the fitted maximal effect
# Outline: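 Cytotoxicity counter screen read by CellTiter-Glo luminescence (30 min, room temperature) in the same wells as the VDR-bla antagonist readout. HEK 293T VDR-UAS-bla cells had 16 h at 37C with compound and 3 nM (final) 1-alpha,25-dihydroxyvitamin D3, then 2 h with FRET substrate.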
# [11] = qHTS assay to identify small molecule agonists of the NFkB signaling pathway - cell viability counter screen (AID 1159515; calls by dose curve; further: series mostly up to about 61 µM; nearly all actives have a fitted effect of over 55% in size)
# Outline: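 Counter screen run alongside the NFkB-bla agonist assay: ME-180 reporter cells exposed to compounds for 5 hr, then lysed with CellTiter-Glo in the same wells. Luminescence, read after 30 min, reflects viable cells.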
# [12] = qHTS assay to identify small molecule agonists of the endoplasmic reticulum stress response signaling pathway (AID 1159516; active means well fitted activation curve with a large enough effect in the signal ratio in the repeat runs, not every such curve was filed as active; the % refers to the signal ratio)
# Outline: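 For this screen, HeLa cells stably carrying beta-lactamase under the ER stress response element received test compounds, positive controls or DMSO for 5 hr at 37 C; B/G FRET substrate was then added and dual-wavelength emission recorded.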
# [13] = qHTS assay to identify small molecule agonists of the endoplasmic reticulum stress response signaling pathway - cell viability counter screen (AID 1159517; calls by dose curve)
# Outline: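 Cytotoxicity of test compounds toward ESRE-bla HeLa cells was assessed after 5 hr exposure. The luminescent CellTiter-Glo signal was measured 30 min after reagent addition.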
# [14] = qHTS assay to identify small molecule antagonists of the retinoid-related orphan receptor gamma (ROR-gamma) signaling pathway - cell viability counter screen (AID 1159520); further: nearly all actives have a fitted effect of over 50% in size; further: potency means the concentration at half of the fitted maximal effect
# Outline: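 Tet-on ROR gamma CHO cells (1,000/well) were plated 4 hr, given compounds in DMSO for 2 hr at 37 C, then induced with 1 uM final doxycycline for 16 hr. Viability was read as ATP by CellTiter-Glo luminescence after 30 min.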
# [15] = biological target: Nuclear receptor ROR-gamma (Homo sapiens) (UniProt P51449); assay: qHTS assay to identify small molecule antagonists of the retinoid-related orphan receptor gamma (ROR-gamma) signaling pathway (AID 1159521; further: nearly all actives have a fitted effect of over 50% in size; further: potency means the concentration at half of the fitted maximal effect)
# Outline: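 Antagonist read-out: drop in luminescence (ONE-Glo) from an RORE-LUC reporter in CHO cells with doxycycline-inducible ROR-gamma; 2 hr compound pretreatment, 1 uM doxycycline, 16 hr incubation at 37 C.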
# [16] = qHTS assay to identify small molecule agonists of the AP-1 signaling pathway - cell viability counter screen (AID 1159525; calls by dose curve; further: nearly all actives have a fitted effect of over 55% in size)
# Outline: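 Each titration point was normalised to DMSO and tetra n-octyl ammonium bromide controls. The read was Cell Titer Glo luminescence after 30 min at RT, following 5 h compound exposure of ME-180 AP-1-bla cells at 37 °C.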
# [17] = qHTS assay to identify small molecule agonists of the AP-1 signaling pathway (AID 1159526; calls by dose curve)
# [18] = biological target: Bile acid receptor (Homo sapiens) (UniProt Q96RI1); assay: qHTS assay to identify small molecule antagonists of the farnesoid-X-receptor (FXR) signaling pathway (AID 743217; active means well fitted inhibition curve with a large enough effect in the signal ratio in the repeat runs, not every such curve was filed as active; the % refers to the signal ratio; further: potency means the concentration at half of the fitted maximal effect)
# Outline: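 Quantitative HTS, beta-lactamase reporter format: FXR-UAS-bla HEK 293T cells co-treated 16 h at 37 °C with compounds and 50 uM final chenodeoxycholic acid, then read by B/G FRET fluorescence.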
# [19] = biological target: Bile acid receptor (Homo sapiens) (UniProt Q96RI1); assay: qHTS assay to identify small molecule agonists of the farnesoid-X-receptor (FXR) signaling pathway (AID 743220; active means well fitted activation curve with a large enough effect in the signal ratio in the repeat runs, not every such curve was filed as active; the % refers to the signal ratio)
# Outline: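 FXR-UAS-bla HEK 293T cells carrying a UAS-driven beta-lactamase reporter were plated for 5 h at 37C/5% CO2, then exposed to DMSO-dissolved Tox21 10K compounds for 16 h at 37C. A LiveBLAzer B/G FRET substrate was loaded for 2 h at room temperature before fluorescence reading.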
# [20] = qHTS assay to identify small molecule agonists of the NFkB signaling pathway (AID 1159509; active means well fitted curve in the direction sought with a large enough effect in the signal ratio in the repeat runs, not every such curve was filed as active; the % refers to the signal ratio; further: series mostly up to about 61 µM)
# Outline: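 Beta-lactamase reporter assay run in quantitative high-throughput format on an NF-kB-responsive ME-180 line, with 5 hr compound treatment and a FRET-based blue/green fluorescence readout.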
# Sequence of Vitamin D3 receptor (Homo sapiens) (P11473 whole entry, looked up): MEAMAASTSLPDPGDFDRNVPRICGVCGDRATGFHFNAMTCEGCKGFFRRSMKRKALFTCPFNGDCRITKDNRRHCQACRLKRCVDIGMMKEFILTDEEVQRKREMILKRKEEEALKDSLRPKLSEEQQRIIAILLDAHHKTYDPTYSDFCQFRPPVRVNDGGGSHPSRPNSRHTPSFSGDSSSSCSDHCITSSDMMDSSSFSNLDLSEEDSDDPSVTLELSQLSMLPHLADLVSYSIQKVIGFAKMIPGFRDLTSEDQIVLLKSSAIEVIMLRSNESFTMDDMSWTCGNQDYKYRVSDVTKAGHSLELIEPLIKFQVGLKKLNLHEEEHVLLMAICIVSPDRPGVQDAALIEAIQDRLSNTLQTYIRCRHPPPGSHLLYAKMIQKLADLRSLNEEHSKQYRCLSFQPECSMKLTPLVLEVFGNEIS
# Sequence of Bile acid receptor (Homo sapiens) (Q96RI1 whole entry, looked up): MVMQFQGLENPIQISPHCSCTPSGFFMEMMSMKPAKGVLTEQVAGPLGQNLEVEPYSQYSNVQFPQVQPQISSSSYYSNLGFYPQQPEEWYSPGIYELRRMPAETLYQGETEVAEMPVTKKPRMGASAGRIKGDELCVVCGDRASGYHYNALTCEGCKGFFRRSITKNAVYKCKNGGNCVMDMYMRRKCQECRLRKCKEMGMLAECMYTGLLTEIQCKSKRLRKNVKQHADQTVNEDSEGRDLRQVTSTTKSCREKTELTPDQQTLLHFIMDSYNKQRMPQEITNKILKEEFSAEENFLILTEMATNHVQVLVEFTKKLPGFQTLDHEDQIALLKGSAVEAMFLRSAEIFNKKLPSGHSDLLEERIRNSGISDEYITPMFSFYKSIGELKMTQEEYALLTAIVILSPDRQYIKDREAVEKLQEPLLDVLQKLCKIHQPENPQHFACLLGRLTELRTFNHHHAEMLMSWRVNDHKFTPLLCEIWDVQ
# Sequence of Peroxisome proliferator-activated receptor delta (Homo sapiens) (Q03181 whole entry, looked up): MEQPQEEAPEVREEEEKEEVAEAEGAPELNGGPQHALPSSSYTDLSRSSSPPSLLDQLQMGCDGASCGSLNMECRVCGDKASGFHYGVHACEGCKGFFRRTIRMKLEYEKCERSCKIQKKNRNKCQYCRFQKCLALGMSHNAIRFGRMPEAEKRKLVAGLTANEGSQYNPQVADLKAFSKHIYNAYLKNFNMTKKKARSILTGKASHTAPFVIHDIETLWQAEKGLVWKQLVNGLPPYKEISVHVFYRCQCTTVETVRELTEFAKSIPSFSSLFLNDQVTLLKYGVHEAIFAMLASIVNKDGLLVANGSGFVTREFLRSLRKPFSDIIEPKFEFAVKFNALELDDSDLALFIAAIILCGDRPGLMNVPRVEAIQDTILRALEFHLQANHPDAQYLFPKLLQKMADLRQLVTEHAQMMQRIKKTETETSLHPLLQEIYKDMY
SMILES,Potency [1],Potency [2],Potency [3],Potency [4],Potency [5],Potency [6],Potency [7],Potency [8],Potency [9],Potency [10],Potency [11],Potency [12],Potency [13],Potency [14],Potency [15],Potency [16],Potency [17],Potency [18],outcome [19],outcome [20]
O=S1(=O)OC(c2ccc(O)cc2)(c2ccc(O)cc2)c2ccccc21,inactive,inactive,inactive,inactive,inactive,inactive,inactive,inactive,inactive,inactive,inactive,inactive,inactive,inactive,inactive,inactive,inactive,–,–,–
NC1CCCCC1,inactive,inactive,inactive,inactive,inactive,inactive,inactive,inactive,inactive,inactive,inactive,inactive,inactive,inactive,inactive,inactive,inactive,–,–,–
NS(=O)(=O)O,inactive,inactive,inactive,inactive,inactive,inactive,inactive,inactive,inactive,inactive,inactive,inactive,inactive,inactive,inactive,inactive,inactive,–,–,–
CN1CCc2cccc3c2[C@H]1Cc1ccc(O)c(O)c1-3,49.5 µM (active) and 10.3 µM (active) and 21.1 µM (active),inactive,49.5 µM (active) and 18.3 µM (active),55.5 µM (active) and 10.3 µM (active),–,44.1 µM (active) and inactive,inactive,inactive,49.5 µM (active) and 16.3 µM (active) and 26.6 µM (active),49.5 µM (active) and 11.5 µM (active),inactive,inactive,inactive,69.3 µM (active),27.6 µM (active) and 20.4 µM (active) and inactive,inactive,inactive,39.3 µM (active) and 18.3 µM (active),inactive,–
Nc1ccc(O)c([N+](=O)[O-])c1,inactive,inactive,inactive,–,–,–,–,–,–,–,–,–,–,inactive,8.63 µM (active),inactive,–,–,–,inactive
CCN(Cc1c(F)cccc1Cl)c1c([N+](=O)[O-])cc(C(F)(F)F)cc1[N+](=O)[O-],17.4 µM (active),inactive,–,–,19.5 µM (active),21.9 µM (active),–,inactive,inactive,–,–,–,–,inactive,inactive,–,–,–,inactive,inactive
CCCCNC(=O)NS(=O)(=O)c1ccc(C)cc1,inactive,inactive,inactive,inactive,inactive,inactive,inactive,inactive,inactive,inactive,inactive,inactive,inactive,inactive,inactive,inactive,inactive,inactive,inactive,–
COc1ccc(OC(F)(F)F)cc1CN[C@H]1CCCN[C@H]1c1ccccc1,43.6 µM (active),–,–,–,43.6 µM (active),–,inactive,–,54.9 µM (active),49 µM (active),–,–,inactive,inactive,–,–,–,–,–,inactive
CN[C@H]1CC[C@@H](c2ccc(Cl)c(Cl)c2)c2ccccc21,21.1 µM (active),–,–,–,23.7 µM (active),26.6 µM (active),–,–,13.3 µM (active),23.9 µM (active),–,–,–,inactive,inactive,inactive,–,–,–,inactive
